From PubChem BioAssay (NCI) come the findings set out here.

Each structure is given as a SMILES string. The panel holds about 83,000 compounds, 20% with a hit somewhere; the sample as a whole holds those more often.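 Interpretation: 100, growth as untreated; towards 0, rising growth inhibition; 0, no net growth; 0 to -100, cell death. Compounds scoring below 10 were considered active.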 A number with no mark means an inactive call. Active and inactive are the calls of the source.

Some test systems named below: T-47D breast; MDA-MB-435 melanoma; SW-620 colon; MCF7 breast; HCT-116 colon; HCC-2998 colon; KM12 colon; BT-549 breast.
Holding throughout (test): NCI-60 one-dose screen, 48 h (100 = growth as untreated, 0 = no growth, -100 = all killed)
What all share (details): 10 µM unless noted

As to `Cc1cccc[n+]1CCC[n+]1ccccc1C`, the growth with T-47D breast was 85.6%; in the assay on MDA-MB-435 melanoma, 102%; in the assay on SW-620 colon, 107%; in the assay with MCF7 breast, 96.5%; in the assay on HCT-116 colon, 86.1%; in the assay with HCC-2998 colon it was 107%. Besides, the growth in the assay with KM12 colon is 100%.

`C=CCn1c(SCC(=O)Nc2ccc(/C(C)=N\O)cc2)nnc1-c1cc(-c2ccc(OC)cc2)nc2ccccc12`: the growth was -4.63% (active) in the assay on T-47D breast; 35.6% in the assay on BT-549 breast; 46.1% in the assay on MDA-MB-435 melanoma; 45.8% in the assay with HCC-2998 colon; 29% with KM12 colon.

`Cc1cc[n+](CCCC[n+]2ccc(C)cc2)cc1`: the growth in the assay on T-47D breast was 105%; in the assay with MDA-MB-435 melanoma it was 102%; with SW-620 colon it was 103%; in the assay on MCF7 breast it was 96.3%; in the assay on HCT-116 colon, 100%; in the assay with HCC-2998 colon, 103%. Moreover, the growth with KM12 colon is 90.5%.

As to `O=C1OC(=O)C2C3CC(c4ccccc43)C12` (stereo not drawn), the growth with T-47D breast was 103%; in the assay with MDA-MB-435 melanoma it was 104%; with SW-620 colon, 101%; in the assay on MCF7 breast, 97.7%; with HCT-116 colon, 89.2%; in the assay on HCC-2998 colon it was 106%. Besides, the growth in the assay with KM12 colon was 105%.

As for `CCC1(C(N)=O)CC2C=CC1CC2` (stereo not drawn), the growth in the assay with T-47D breast was 101%; in the assay on MDA-MB-435 melanoma, 121%; in the assay on SW-620 colon it was 108%; with MCF7 breast, 98%; in the assay with HCT-116 colon, 107%; in the assay on HCC-2998 colon it was -100% (active). Also, in the assay on KM12 colon, the growth is 117%.

Regarding `COc1ccc(N)c(S)c1`, the growth in the assay with T-47D breast is 89.5%; in the assay with MDA-MB-435 melanoma it was 106%; in the assay with SW-620 colon it was 93.6%; in the assay with MCF7 breast, 94.4%; with HCT-116 colon, 92.5%; in the assay with HCC-2998 colon it was 103%. Besides, the growth in the assay on KM12 colon is 105%.

Consider `c1nc(SC2=NCCN2)c2[nH]cnc2n1`, for which the growth was 21.8% in the assay on T-47D breast; 24% with MDA-MB-435 melanoma; 58.5% with SW-620 colon; 14% in the assay with MCF7 breast; 37% in the assay with HCT-116 colon; 32.8% in the assay with HCC-2998 colon. For the same compound, the growth in the assay on KM12 colon is 47.2%.

In the case of `CCCCCCCCCCCC(=O)OCCNC(=O)C[n+]1ccccc1`, the growth is 95.3% in the assay with T-47D breast; 116% in the assay on SW-620 colon; 97.9% in the assay on MCF7 breast; 103% in the assay with HCT-116 colon; 111% in the assay with HCC-2998 colon; 110% in the assay with KM12 colon.

Consider `CCOC(=O)n1cnc2c(Cl)ncnc21`, for which the growth in the assay with T-47D breast was 100%; with MDA-MB-435 melanoma, 111%; in the assay with SW-620 colon, 108%; with MCF7 breast, 95.2%; in the assay on HCT-116 colon, 101%; in the assay on HCC-2998 colon, 2.2% (active). Also, in the assay on KM12 colon, the growth was 107%.

In the case of `CCNc1cc(S(=O)(=O)O)ccc1C`, the growth is 90% with T-47D breast; 107% in the assay on MDA-MB-435 melanoma; 104% in the assay with SW-620 colon; 98.6% in the assay with MCF7 breast; 98.3% in the assay with HCT-116 colon; 103% in the assay with HCC-2998 colon. For the same compound, the growth in the assay with KM12 colon is 107%.

For the compound `Cc1cc2nc(-c3c(N)ncc(C#N)c3-c3ccc(Cl)cc3)[nH]c2cc1C`, the growth is 68.8% with T-47D breast; 58% in the assay with MDA-MB-435 melanoma; 76.6% with SW-620 colon; 58.5% in the assay on MCF7 breast; 34.8% in the assay with HCT-116 colon; 65.4% in the assay with HCC-2998 colon. In the assay on KM12 colon, the growth is 52.9%.

As for `COc1cccc(/C=N/C(=S)NC2(C)C3CCC(C3)C2(C)C)c1O` (stereo not drawn), the growth in the assay with T-47D breast was 56.5%; with MDA-MB-435 melanoma, 89.8%; in the assay on SW-620 colon, 78.9%; with MCF7 breast it was 47.8%; in the assay with HCT-116 colon, 53.4%; with HCC-2998 colon, 108%. Moreover, the growth in the assay on KM12 colon is 87.8%.

On to `COc1ccccc1P(c1ccccc1OC)c1ccccc1OC`, for which the growth was 87.6% in the assay with T-47D breast; 115% with MDA-MB-435 melanoma; 103% with SW-620 colon; 95.9% in the assay with MCF7 breast; 94.2% with HCT-116 colon; -97.4% (active) in the assay with HCC-2998 colon. Moreover, in the assay on KM12 colon, the growth was 86.4%.

Regarding `CCOC(=O)C1CN(Cc2ccccc2)C(=O)C1=O` (stereo not drawn), the growth in the assay on T-47D breast is 104%; with MDA-MB-435 melanoma it was 98.6%; in the assay with SW-620 colon, 95%; in the assay with MCF7 breast, 100%; in the assay with HCT-116 colon it was 92.9%; in the assay with HCC-2998 colon, 118%. In the assay on KM12 colon, the growth was 108%.

On to `CC(C)CCC[C@@H](C)[C@H]1CC[C@H]2[C@@H]3CC=C4N(c5ccccc5)C(=O)CC[C@]4(C)[C@H]3CC[C@]12C`, for which the growth is 95% with T-47D breast; 100% in the assay with MDA-MB-435 melanoma; 99.8% in the assay with SW-620 colon; 89.5% in the assay on MCF7 breast; 99.2% with HCT-116 colon; 102% in the assay on HCC-2998 colon. Besides, the growth with KM12 colon was 105%.

`CCOC(=O)c1cnc2c(OC)ccc(OC)c2c1Cl`: the growth is 116% with T-47D breast; 104% with MDA-MB-435 melanoma; 108% in the assay with MCF7 breast; 108% with HCT-116 colon; 117% with HCC-2998 colon; 101% with KM12 colon.

For `Oc1ccc(Cl)cc1Sc1cc(Cl)ccc1O`, the growth in the assay with T-47D breast was 75.8%; in the assay with SW-620 colon it was 103%; in the assay on MCF7 breast, 91.3%; in the assay on HCT-116 colon it was 86.9%; in the assay with HCC-2998 colon, 106%; in the assay with KM12 colon, 106%.

Take `CCC(N)(C(=O)O)c1ccc(F)cc1` (stereo not drawn): the growth in the assay with T-47D breast was 111%; in the assay with MDA-MB-435 melanoma, 105%; with SW-620 colon, 110%; with MCF7 breast it was 93.5%; in the assay with HCT-116 colon, 91.3%; in the assay on HCC-2998 colon it was 95.4%. Also, the growth with KM12 colon was 105%.

With `Cc1cccc(NCS(=O)(=O)O)c1`, the growth in the assay with T-47D breast was 94.1%; in the assay on MDA-MB-435 melanoma, 108%; with SW-620 colon, 101%; in the assay with MCF7 breast, 95.1%; in the assay on HCT-116 colon it was 102%; in the assay on HCC-2998 colon, 96.9%. Moreover, the growth with KM12 colon is 112%.

Take `COc1ccc(OCC(O)CN2CCN(c3ccc(Cl)cc3)CC2)cc1` (stereo not drawn): the growth with T-47D breast was 78%; with MDA-MB-435 melanoma, 106%; in the assay on SW-620 colon, 101%; with MCF7 breast, 89.2%; in the assay on HCT-116 colon, 91.5%; with HCC-2998 colon, -94.4% (active). In addition, in the assay with KM12 colon, the growth is 98.9%.

`CSc1nc(N)nc2c1ncn2C`: the growth was 90.3% in the assay on T-47D breast; 102% in the assay with MDA-MB-435 melanoma; 101% in the assay with SW-620 colon; 96.7% in the assay with MCF7 breast; 92.1% with HCT-116 colon; 99.8% in the assay with HCC-2998 colon. In the assay on KM12 colon, the growth is 95.6%.

With `CC(=S)Nc1ccccc1`, the growth with T-47D breast is 100%; with MDA-MB-435 melanoma, 99.4%; in the assay on SW-620 colon it was 96.8%; in the assay with MCF7 breast, 95%; in the assay with HCT-116 colon, 104%; in the assay with HCC-2998 colon, 105%. Also, the growth with KM12 colon was 106%.

Regarding `CNC(=O)NN`, the growth in the assay with T-47D breast was 92.3%; in the assay on MDA-MB-435 melanoma, 102%; with SW-620 colon it was 93.7%; in the assay on MCF7 breast it was 98.1%; in the assay with HCT-116 colon it was 93.6%; with HCC-2998 colon it was 101%. In addition, the growth in the assay with KM12 colon is 101%.

As for `O=[N+]([O-])c1ccc(NS(=O)(=O)c2cc(Cl)ccc2Cl)c2ccccc12`, the growth was 48% in the assay on BT-549 breast; 52.3% in the assay on MDA-MB-435 melanoma; 64.4% in the assay on SW-620 colon; 46.4% in the assay with MCF7 breast; 45% in the assay on HCT-116 colon; 32.2% with HCC-2998 colon. Further, the growth in the assay with KM12 colon was 40.5%.

On to `CCOC(=O)C1CSC(C)(C(=O)OCC)N1` (stereo not drawn), for which the growth with T-47D breast was 99.8%; in the assay with MDA-MB-435 melanoma it was 103%; in the assay with SW-620 colon, 104%; in the assay with MCF7 breast it was 93.4%; in the assay on HCT-116 colon it was 96.6%; in the assay with HCC-2998 colon, 101%. Also, the growth in the assay with KM12 colon is 107%.

`NN=C(c1ccc(Cl)cc1)c1ccc(Cl)cc1`: the growth in the assay with T-47D breast is 108%; in the assay on MDA-MB-435 melanoma, 97.1%; with MCF7 breast, 99.6%; with HCT-116 colon, 98.4%; in the assay with HCC-2998 colon, 96%; in the assay on KM12 colon, 92.9%.

As to `O=[N+]([O-])c1cccc2cc(S(=O)(=O)O)ccc12`, the growth in the assay on T-47D breast was 98.9%; with MDA-MB-435 melanoma it was 110%; with SW-620 colon it was 99.9%; in the assay with MCF7 breast, 97.2%; in the assay on HCT-116 colon it was 97.6%; in the assay on HCC-2998 colon, 100%. The growth with KM12 colon is 108%.
